# Compound activity deposited in PubChem by National Center for Advancing Translational Sciences (NCATS).
# An excerpt weighted towards active compounds, which were near 9.4% of everything screened.
# IMPase Li inh = membrane-permeable IMPase blocker, potentiated with lithium. Potency, µM (titrated, usually from 59.4 µM), inactives show at the top dose activity, negative = IMPase inhibition, usual class: inhibitors. 0.35% of 210,000 active. CHO-M1 cells, IP1 TR-FRET (IP-One), carbachol + lithium. AID 1457;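 also: IP1 builds up when IMPase is blocked and the TR-FRET signal falls; potency is read from the fitted curve at half-maximal effect; plate controls were basal vehicle for no effect and high inhibitor control for full effect; nearly all actives have a fitted effect of over 50% in size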
#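 CHO cells stably expressing M1 receptor (2000/well) were cultured 16–30 h, then exposed to compounds with a small lithium addition for 30 min at 37C. IP1 was measured by TR-FRET competition; AC50 from Hill fits.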
# HPGD inh = HPGD (human) dehydrogenase inhibition; 4.3% of 150,000 active; Potency, µM, without a hit: at the top dose activity change, negative = inhibition, usual class: inhibitors; purified HPGD, NADH fluorescence kinetic, PGE2 substrate; P15428; active = well fitted inhibition curve with a large enough effect, not every such curve was filed as active; inconclusive = small, poorly fitted or top-dose-only effect, or another doubt; inactive = no such curve, though single readings can be large or run the other way; also: potency is read from the fitted curve at half-maximal effect; % is scaled to controls: 0 for no effect and ±100 for the full control effect
# Target sequence (P15428 whole entry, looked up): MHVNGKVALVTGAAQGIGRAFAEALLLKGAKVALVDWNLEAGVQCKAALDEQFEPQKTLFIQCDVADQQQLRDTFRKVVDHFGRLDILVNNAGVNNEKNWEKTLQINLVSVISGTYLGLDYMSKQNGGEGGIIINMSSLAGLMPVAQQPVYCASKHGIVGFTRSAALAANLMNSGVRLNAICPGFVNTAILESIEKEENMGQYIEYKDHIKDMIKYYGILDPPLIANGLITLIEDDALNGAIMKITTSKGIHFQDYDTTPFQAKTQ
#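 NADH formation kinetics: reaction with 30 uM PGE2 and 1 mM NAD+ (final), 20 nM enzyme, Tris-HCl pH 8 with Tween 20, after 15 min compound preincubation at room temperature. Fluorescence change, last versus first of five reads.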
# HTT aggregate = mutant huntingtin aggregation inhibition | PC12 HttQ103-GFP aggregates, Acumen cytometry, 40 h | Potency, µM (doses to about 46.1 µM), without a hit: at the highest dose activity change, negative = inhibition, hits mostly inhibitors | 1.1% of 220,000 active | AID 1688; also: potency is read from the fitted curve at half-maximal effect; % is scaled to controls: 0 for no effect and ±100 for the full control effect; nearly all actives have a fitted effect of over 60% in size
#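 Using laser scanning cytometry, GFP-positive aggregates were counted after lysis of PC12 cells induced with 100 nM tebufenozide to express HTT exon 1 Q103–GFP. Compounds were tested in titration.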
# HTT ATP protect = cytoprotection in Huntington HTT-Q103 PC12 cell model; Potency, µM (titrated, usually from 56.4 µM), for inactives: cytoprotection (ATP increase), actives largely listed as activators; AID 1471; 0.14% of 230,000 active; PC12 HTT-Q103 induced, cytoprotection, ATP luminescence, 40 h; also: potency is read from the fitted curve at half-maximal effect; % of control where 0% means no effect; nearly all actives have a fitted effect of over 45% in size
#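 Cells were plated at 1500 per well in phenol red-free DMEM with 5% equine and 5% calf serum. Tebufenozide (100 nM final) and compounds were added, then ATPlite reagent, and luminescence was read.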
# IMPase inh = cell-permeable inhibitors of inositol monophosphatase (IMPase) | 120,000 tested, under 10 active | P97697 | inhibition (IP1 accumulation), % at 46.1 µM | CHO-M1 cells, IP1 accumulation, HTRF TR-FRET ratio | AID 901; active = well fitted curve in the direction sought with a large enough effect in the signal ratio, not every such curve was filed as active; inconclusive = small, poorly fitted or top-dose-only effect, or a change in a side signal; inactive = no such curve, though single readings can be large or run the other way; the % refers to the signal ratio;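 also: cells stimulated with carbachol in lithium chloride buffer; plate controls were DMSO basal wells for no effect and reference inhibitor wells for full effect; higher means more IMPase inhibition seen as more IP1 and lower FRET ratio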
# Target sequence (P97697 whole entry, looked up): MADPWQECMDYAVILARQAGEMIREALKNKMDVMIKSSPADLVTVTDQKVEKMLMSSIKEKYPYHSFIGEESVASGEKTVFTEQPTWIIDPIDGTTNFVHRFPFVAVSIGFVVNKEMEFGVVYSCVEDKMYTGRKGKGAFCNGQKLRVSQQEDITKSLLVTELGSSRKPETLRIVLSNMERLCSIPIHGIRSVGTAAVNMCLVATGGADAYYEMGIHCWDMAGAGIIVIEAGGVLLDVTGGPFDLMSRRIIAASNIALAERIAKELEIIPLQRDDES
#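 The IP-One HTRF competitive assay in carbachol-stimulated CHO-M1 cells quantifies cellular IP1. Compounds spanned up to 46 uM final, and activity is expressed as AC50 from concentration-response fits of the ratio and donor data.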
# ALDH1A1 inh = inhibitors of human aldehyde dehydrogenase 1A1; AID 1030; Purified ALDH1A1, NADH fluorescence, propionaldehyde substrate; Potency, µM (series often up to 75.3 µM), for the others: at the top dose activity, negative = inhibition, usual class: inhibitors; 7.3% of 220,000 active; active = well fitted inhibition curve with a large enough effect, not every such curve was filed as active; inconclusive = small, poorly fitted or top-dose-only effect, or another doubt; inactive = no such curve, though single readings can be large or run the other way;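 also: potency is read from the fitted curve at half-maximal effect; plate controls were no enzyme wells and a reference inhibitor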
# An asterisk follows results filed as active; ? = inconclusive; . = not tested or not shown; [ ] = dose if it differs, or a comment. Unless noted, calls follow the shape of the dose curve; as a rule, active = well fitted curve in the direction sought with a large enough effect; inconclusive = small, poorly fitted or top-dose-only effect, or another doubt; inactive = no such curve, though single readings can be large; an effect the other way counts as inactive or inconclusive.
SMILES,IMPase Li inh,HPGD inh,HTT aggregate,HTT ATP protect,IMPase inh,ALDH1A1 inh
CN(Cc1ccco1)S(=O)(=O)c1ccc2c(c1)CCN2C(=O)CCC(=O)O,-12%,14µM*,0%,.,.,10%
CO[C@H]1COC(=O)C/C=C\[C@H](C)[C@@H](NS(=O)(=O)c2ccc(C)cc2)COC(=O)C/C=C\[C@@H]1C,.,.,.,?,.,-13%[13.5 µM]
CCN1CCc2c(sc(NC(=O)Nc3ccc(Cl)c(Cl)c3)c2C(N)=O)C1,-8%,-17%,11µM*,.,.,-1%
COc1ccc(Sc2ccc(/C=C3\C(=O)NN(c4ccccc4)C3=O)o2)cc1,0%,16µM*,?,6%[10 µM],.,?
CCOc1cc(C=O)ccc1OCC(=O)NC(C)(C)C,4%,.,24%,-19%,.,?
O=C(NC(=S)Nc1ccc(S(=O)(=O)N2CCCC2)cc1)C1CC1,13%,.,24%,-42%,.,20µM*
O=C(NCc1n[nH]c(=S)n1-c1cccc(C(F)(F)F)c1)c1ccc(S(=O)(=O)N2CCCC2)cc1,4%,.,0%,-20%,.,?
COc1ccc(/C=C(\C#N)c2nc3ccccc3c(=O)[nH]2)cc1OC,.,.,.,.,17,.
CS(=O)(=O)c1ccc(SCC(=O)NC2CCS(=O)(=O)C2)c([N+](=O)[O-])c1 (centres undefined),-5%,.,8%,-32%,.,?
O=c1[nH]c(CSc2nc3ccccc3s2)nc2ccccc12,.,.,-21%[9.22 µM],11%[10 µM],.,.
CCCCCCCCCCCCCCCC[n+]1ccc(C(N)=O)cc1,9%,-2%,1%,11%[10 µM],.,-3%
O=S(=O)(c1ccccc1)c1nc(-c2cccs2)oc1N1CCCCC1,.,.,.,.,1,.
CCCCCCCCCCCCCC[n+]1ccc(C)cc1,.,.,22µM*,-97%,.,.
O=C(c1ccccc1)N1CCN(C(=O)c2ccccc2)CC1,-3%,0%,10%,-15%[10 µM],5,1%
CC(=O)N1c2c(cc(Br)cc2S(=O)(=O)N2CCN(C(=O)c3ccco3)CC2)CC1C (centres undefined),8%,14µM*,15%,22%[10 µM],-11,-8%
CCc1nn(CC(=O)Nc2ccc(Br)c(C)c2)c(=N)s1,1%,.,18%,-26%,.,11µM*
Cc1ccc(-c2nc(NCC3CCCO3)sc2C)cc1 (centres undefined),4%,.,14%,-1%[10 µM],.,28µM*
CCOC(=O)c1c(NC(=O)/C=C/C(=O)O)sc(C)c1-c1ccc(C(C)(C)C)cc1,11%,.,?,-196%,.,28µM*
COCCn1c(=O)c(-c2cccc(C#N)c2)nc2cnc(N(C)C)nc21,-2%,.,.,-50%,.,-15%
C/C=C/OC(=O)NC(c1cccc(C)c1)[C@@]1(C(=O)OCC)CCCC1=O (some centres undefined),.,.,.,-10%[10 µM],.,18%[13.5 µM]
Cc1oc(-c2ccccc2Cl)nc1CSc1nc2c(c(=O)[nH]1)CCC2,-1%,2.8µM*,14%,.,.,-8%
